From PubChem BioAssay
“And” between values parts separate entries of the source, which are not always exact repeats. Equal entries are not always repeated. For some of these results: Results with a measured potency or affinity are listed apart. The source made the active and inactive calls. Unless noted, how the calls were made is not given here.

Columns and labels:
[1] = blockers of polyQ-driven CASP3 activation – cell-based (AID 1583); settings: polyglutamine-induced caspase-3 activation, cell assay; stronger effect = higher value;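 tested at 10 µM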
[2] = yeast 75Q aggregation reduction – 75Q-TubU reporter (AID 1593); settings: Yeast 75Q polyglutamine aggregation reporter
[3] = restoration of touch response, mutant HTT neurons – whole organism, C. elegans mechanosensory neurons, N-terminal huntingtin (AID 1599); settings: C. elegans polyQ-huntingtin mechanosensory neurons, stronger effect = higher value
[4] = blockers of cytochrome c efflux from mitochondria – biochemical, purified mitochondria (AID 1603); settings: stronger effect = lower value;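 further: mouse liver mitochondria challenged with calcium chloride; signal normalized to the plate average as 100%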
[5] = polyglutamine aggregate formation blockers (AID 1604); settings: polyglutamine-induced protein aggregation inhibition assay; stronger effect = higher value; tested at 2.5 µM
[6] = glutamate transport activators, MN-1 cells, MN-1 cell line (AID 1612); settings: MN-1 motor neuron cells, stronger effect = higher value;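 further: tested at 1 µM final; 0% = mean of DMSO vehicle wells on each plate; positive means more glutamate uptake than control and negative means less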
[7] = 75Q-TubH aggregate inhibition, S. cerevisiae, yeast (AID 1616); settings: S. cerevisiae 75Q-TubH polyglutamine aggregation suppression; stronger effect = higher value
[8] = P. berghei load reduction in hepatocytes – cell-based, HepG2, luciferase luminescence, HepG2 viability, primary screen (AID 624349; in the data active means parasite load remaining mostly below about 12%, no sharp cut-off; inactive means mostly above about 10%;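 further: 100% = mean of DMSO negative control wells on the same plate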); settings: P. berghei liver stage in HepG2, luciferase luminescence, concentration not given here; parasite load remaining: stronger effect = lower value; viability: measured here: HepG2 viability without parasites
[9] = signal quenchers or enhancers, Cy5 substrate/SSB – biochemical, NIH Clinical Collection, E. coli SSB, artefact control for HCV NS3 helicase inhibitor project (AID 743268); settings: Cy5-oligo bound E. coli SSB, fluorescence interference
[10] = tested on: Hepatitis C virus NS3 helicase; assay: blockers of NS3h binding to DNA – biochemical, fluorescence polarization, NIH Clinical Collection, primary screen (AID 743270); settings: NS3 helicase binding to Cy5-dT15 DNA, stronger effect = higher value, concentration not given here
[11] = target: Single-stranded DNA-binding protein (Escherichia coli (strain K12)) (UniProt P0AGE0); assay: SSB-ssDNA binding inhibitors – biochemical, fluorescence polarization, NIH Clinical Collection, counter-screen for HCV NS3 helicase inhibitor project (AID 743271; in the data active means inhibition above about 28%); settings: E. coli SSB-DNA binding, stronger effect = higher value, concentration not given here
[12] = compounds distorting NS3 helicase fluorescence signal – biochemical, NIH Clinical Collection, artefact control for HCV NS3 helicase inhibitor project (AID 743272); settings: fluorescence interference counterscreen, HCV NS3 helicase assay; stronger effect = lower value;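 further: HCV NS3 helicase with a Cy5 labelled single stranded DNA probe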
[13] = modulation of C. elegans fzo-1 (AID 1259413);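 further: fzo-1 mutant C. elegans worms in liquid wells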; settings: C. elegans fzo-1 modulator screen, mean read-out; stronger effect = higher value
[14] = blockers of cellular phospholipid synthesis – cell-based, LOPAC library, screen 4, primary screen (AID 1347384); settings: animal cells, phospholipid biosynthesis inhibition screen; at 10 µM
[15] = galactose survival enhancers in mitochondrial complex I cybrids – cell-based, galactose medium, ATP luminescence, primary screen (AID 1645843;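 active means z-score of at least 1.8 in each of two replicates, scored against plate mean and spread of sample wells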;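 further: positive z means more ATP and so rescue of galactose-driven cybrid death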); settings: complex I mutant cybrid cells, 72 h, stronger effect = higher value
F380Y/beta1 = assay: BK channel mutant inhibitors and activators – cell-based, U2OS BacMam, thallium flux, beta subunits, selectivity assay, profiling panel (AID 1259406;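 active means thallium flux through the channel raised or lowered by more than 3 SD from vehicle-only wells, actives on both sides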;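 further: initial slope of Thallos dye fluorescence rise after thallium is added; log ratio against the mean of 0.3% DMSO vehicle wells on the same plate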); settings: U2OS BacMam BK variants, at 30 µM
F380Y/beta4 = assay: as above; settings: U2OS BacMam BK variants, at 30 µM
R275C/beta4 = assay: as above; settings: U2OS BacMam BK variants, at 30 µM
R275C/Slo1WT/beta2 = assay: as above; settings: U2OS BacMam BK variants, at 30 µM
[16] = compounds altering viability of human ES cells (AID 493140); settings: human embryonic stem cell survival screen; stronger effect = higher value;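 further: cells exposed to compounds for four days before counting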

`CN(C)C(=O)Oc1ccc[n+](C)c1` showed an inhibition [1] of 18.4%, a score [2] of 1.37 and a rescue above control [3] of -0.24. It also gave a cytochrome c release ratio [4] of 0.97, an inhibition of aggregation [5] of 27% and a glutamate uptake change [6] of -0.9%. For the same molecule, the aggregation suppression score [7] was 1.35, the parasite load remaining [8] was 46.4% (inactive) and 38.1% (inactive) and 33.2% (inactive) and the viability [8] was 90.6% and 93.2% and 82.1%. For the same molecule, the fluorescence ratio [9] was 1.01 (inactive), the inhibition [10] was 0.45% (inactive) and the inhibition [11] was 0.29% (inactive). For the same molecule, the fluorescence ratio [12] was 0.97 (inactive), the mean signal [13] was 265 (inactive) and the outcome [14] was “inactive”. The z-score [15] was 0.81 (inactive) and 0.62 (inactive), the log fold change Tl+ flux (F380Y/beta1) was 0.0465 (inactive) and the log fold change Tl+ flux (F380Y/beta4) was -0.0469 (inactive). For the same molecule, the log fold change Tl+ flux (R275C/beta4) was -0.0147 (inactive) and the log fold change Tl+ flux (R275C/Slo1WT/beta2) was 0.0451 (inactive).

Work on `c1ccc2c(c1)CCCC2C1=NCCN1` (stereo unspecified) yielded an inhibition [1] of -4.42%, a score [2] of 1.43 and a rescue above control [3] of 7.66. For the same molecule, the cytochrome c release ratio [4] was 0.63, the inhibition of aggregation [5] was 56.8% and the glutamate uptake change [6] was 6.14%. For the same molecule, the aggregation suppression score [7] was 1.06, the survival [16] was 6 (inactive) and the fluorescence ratio [9] was 0.97 (inactive). The inhibition [10] was -4.09% (inactive), the inhibition [11] was -0.48% (inactive) and the fluorescence ratio [12] was 0.93 (inactive). The mean signal [13] was 221 (inactive), the outcome [14] was “inactive” and the z-score [15] was 0.18 (inactive) and 0.17 (inactive). For the same molecule, the log fold change Tl+ flux (F380Y/beta1) was 0.041 (inactive), the log fold change Tl+ flux (F380Y/beta4) was 0.00535 (inactive) and the log fold change Tl+ flux (R275C/beta4) was 0.0129 (inactive). The log fold change Tl+ flux (R275C/Slo1WT/beta2) was 0.0141 (inactive).

Molecule `O=C1NC(=O)C(c2ccccc2)(c2ccccc2)N1` has an inhibition [1] of 5.01%, a score [2] of 1.42 and a rescue above control [3] of 6.5. For the same molecule, the cytochrome c release ratio [4] was 0.9, the inhibition of aggregation [5] was 62.8% and the glutamate uptake change [6] was -8.41%. The aggregation suppression score [7] was 1.74, the fluorescence ratio [9] was 1.01 (inactive) and the inhibition [10] was -2.27% (inactive). For the same molecule, the inhibition [11] was -2% (inactive), the fluorescence ratio [12] was 1 (inactive) and the mean signal [13] was 250 (inactive). The outcome [14] was “inactive”, the z-score [15] was 0.08 (inactive) and 1.09 (inactive) and 0.395 (inactive) and the log fold change Tl+ flux (F380Y/beta1) was 0.0354 (inactive). The log fold change Tl+ flux (F380Y/beta4) was 0.0289 (inactive), the log fold change Tl+ flux (R275C/beta4) was -0.0221 (inactive) and the log fold change Tl+ flux (R275C/Slo1WT/beta2) was 0.0271 (inactive).

Molecule `CC(=O)CCCCn1c(=O)c2c(ncn2C)n(C)c1=O` has an inhibition [1] of 49.3%, a score [2] of 1.37 and a rescue above control [3] of -11.6. For the same molecule, the cytochrome c release ratio [4] was 0.83, the inhibition of aggregation [5] was 60.9% and the glutamate uptake change [6] was -0.27%. The aggregation suppression score [7] was 1.44, the survival [16] was 14.1 (inactive) and the fluorescence ratio [9] was 1.01 (inactive). The inhibition [10] was -5.15% (inactive), the inhibition [11] was -2.41% (inactive) and the fluorescence ratio [12] was 1 (inactive). For the same molecule, the mean signal [13] was 250 (inactive), the outcome [14] was “inactive” and the z-score [15] was 0.465 (inactive) and 0.86 (inactive) and 0.55 (inactive). The log fold change Tl+ flux (F380Y/beta1) was -0.00172 (inactive), the log fold change Tl+ flux (F380Y/beta4) was 0.0281 (inactive) and the log fold change Tl+ flux (R275C/beta4) was -0.0339 (inactive). The log fold change Tl+ flux (R275C/Slo1WT/beta2) was -0.000483 (inactive).
